Twelve compounds from PubChem BioAssay (NCI) can be followed below.

Test systems include NCI-H23 lung; NCI-H226 lung; NCI-H322M lung; HOP-62 NSCLC; NCI-H460 lung; HOP-92 NSCLC; NCI-H522 lung; A549/ATCC NSCLC; 786-0 renal; COLO 205 colon.
Test in all cases: NCI-60 one-dose screen, 48 h (100 = growth as untreated, 0 = no growth, -100 = all killed)
Common to all, as to conditions: 10 µM unless noted

SMILES strings stand for the structures. This is part of a sample that, as a whole, favours compounds with a hit. Of some 83,000 tested, about 20% had one in any assay.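 The test compound was applied at a single concentration to cells in 96-well plates for 48 hours, and percent growth was recorded.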 Unmarked numbers belong to inactive results. Activity calls are given as the source filed them. How the source made its calls: active means growth percent below 10; inactive means the rest.

For `O=c1oc2cc(OS(=O)(=O)c3ccccc3)c(Cl)cc2c2c1CCCCCC2`, the growth with NCI-H23 lung was 80.1%; with NCI-H226 lung, 81.7%; in the experiment on NCI-H322M lung, 95.4%; in the experiment with HOP-62 NSCLC, 118%; with NCI-H460 lung it was 96.1%; in the experiment on HOP-92 NSCLC, 65.7%. Also, the growth with NCI-H522 lung is 73.2%; with A549/ATCC NSCLC it was 88.2%; in the experiment on 786-0 renal it was 87.7%; in the experiment on COLO 205 colon it was 94.4%.
Turning to `CCSc1nnc(NC(=O)COc2ccc(Cl)cc2C)s1`, the growth in the experiment on NCI-H23 lung was 105%; in the experiment on NCI-H226 lung, 101%; in the experiment with NCI-H322M lung it was 120%; in the experiment on HOP-62 NSCLC, 100%; in the experiment with NCI-H460 lung, 112%; in the experiment on HOP-92 NSCLC, 83.2%. In addition, the growth with NCI-H522 lung is 94.4%; in the experiment with A549/ATCC NSCLC it was 104%; in the experiment with 786-0 renal, 94.7%; in the experiment with COLO 205 colon it was 93.9%.
Regarding `O=C1c2ccccc2C(=O)c2c(N=Nc3sc(=O)[nH]c3S)cccc21`, the growth in the experiment on NCI-H23 lung was 96.3%; in the experiment with NCI-H226 lung, 110%; with NCI-H322M lung it was 99%; with HOP-62 NSCLC, 99.3%; with NCI-H460 lung it was 95.9%; in the experiment on HOP-92 NSCLC, 92.9%. In addition, the growth in the experiment on NCI-H522 lung was 83.1%; with A549/ATCC NSCLC, 98.1%; in the experiment on 786-0 renal it was 107%; with COLO 205 colon it was 98.9%.
`CN(C)c1ncc(-c2ccc(C(F)(F)F)cc2)c(NC2CCCCCC2)n1`: the growth is 58.5% in the experiment with NCI-H23 lung; 61.9% with NCI-H226 lung; 95.4% in the experiment with NCI-H322M lung; 88.2% in the experiment with HOP-62 NSCLC; 55.4% in the experiment on NCI-H460 lung; -1.97% (active) in the experiment with HOP-92 NSCLC. Besides, the growth was 43.6% in the experiment on NCI-H522 lung, 57.5% with A549/ATCC NSCLC, 67.2% in the experiment on 786-0 renal and 50% in the experiment with COLO 205 colon.
For `CC(=O)Nc1ccc(S(=O)(=O)NC(CCC(=O)Nc2ccc(Cl)cc2)C(=O)O)cc1` (stereo not given), the growth in the experiment on NCI-H23 lung is 97.3%; with NCI-H226 lung, 96.8%; in the experiment with NCI-H322M lung, 96.9%; in the experiment on HOP-62 NSCLC it was 92.2%; in the experiment on NCI-H460 lung, 105%; in the experiment on HOP-92 NSCLC it was 113%. Moreover, the growth in the experiment on NCI-H522 lung is 97.1%; in the experiment on A549/ATCC NSCLC, 93.8%; in the experiment on 786-0 renal, 107%; with COLO 205 colon, 97.8%.
On to `Cc1cc(-c2ccccc2)c(C)n1Cc1ccc(Cl)cc1`, for which the growth with NCI-H23 lung was 65.8%; in the experiment with NCI-H226 lung it was 71.3%; with NCI-H322M lung, 68.1%; in the experiment with HOP-62 NSCLC it was 55.4%; in the experiment on NCI-H460 lung it was 20.8%; in the experiment on HOP-92 NSCLC it was 54.2%. Also, the growth in the experiment with NCI-H522 lung is 37.5%; in the experiment with A549/ATCC NSCLC, 33.7%; in the experiment on 786-0 renal, 47.8%; in the experiment on COLO 205 colon, 38.2%.
In the case of `CC(C)C[C@H](NC(=O)[C@H](Cc1ccccc1)n1ccc(N2CCCCC2)cc1=O)B(O)O`, the growth in the experiment with NCI-H23 lung is 19.7%; in the experiment on NCI-H226 lung, -68.7% (active); with NCI-H322M lung, 70.7%; with HOP-62 NSCLC, 13.1%; with NCI-H460 lung, 34.7%; with HOP-92 NSCLC it was -10.1% (active). Also, the growth with NCI-H522 lung is -7.97% (active); in the experiment on A549/ATCC NSCLC it was 19%; in the experiment with 786-0 renal it was 28%; in the experiment on COLO 205 colon it was 28.9%.
For `CCCCCC/C=C\CCCCCCCCOc1ccc(CCOP(=O)(O)OCC[N+](C)(C)C)cc1`, the growth in the experiment on NCI-H23 lung is 98.8%; with NCI-H226 lung it was 102%; in the experiment on NCI-H322M lung it was 105%; with HOP-62 NSCLC it was 72.8%; in the experiment with NCI-H460 lung, 26.9%; in the experiment with HOP-92 NSCLC it was 60.7%. Further, the growth in the experiment with NCI-H522 lung was 59%; in the experiment with A549/ATCC NSCLC, 79%; in the experiment with 786-0 renal, 89.6%; in the experiment with COLO 205 colon, 86.4%.
Turning to `COc1ccc(/C=C/c2nc(N3CCOCC3)c3nc(Cl)c(Cl)cc3n2)cc1OC`, the growth in the experiment on NCI-H23 lung is 99.7%; with NCI-H226 lung, 102%; in the experiment on NCI-H322M lung, 145%; in the experiment with HOP-62 NSCLC, 115%; with NCI-H460 lung, 106%; in the experiment on HOP-92 NSCLC, 105%. The growth was 83.1% in the experiment with NCI-H522 lung, 96.5% in the experiment on A549/ATCC NSCLC, 99.8% in the experiment on 786-0 renal and 105% in the experiment with COLO 205 colon.
For `NS(=O)(=O)c1ccc(NCC(=O)Nc2ccc(-c3nc4ccccc4s3)cc2)cc1`, the growth is 74.7% in the experiment with NCI-H23 lung; 83.7% in the experiment on NCI-H226 lung; 88% in the experiment with NCI-H322M lung; 118% in the experiment with HOP-62 NSCLC; 92.5% in the experiment with NCI-H460 lung; 73.5% in the experiment on HOP-92 NSCLC. Also, the growth was -63.8% (active) in the experiment on NCI-H522 lung, 92.6% in the experiment with A549/ATCC NSCLC, 12.1% in the experiment on 786-0 renal and 98.5% in the experiment on COLO 205 colon.
As for `CC[C@]1(O)C[C@@H]2CN(Cc3c([nH]c4ccccc34)[C@@](C(=O)OC)(c3cc4c(cc3OC)N(C)[C@H]3[C@@](O)(C(=O)OC)[C@H](OC(C)=O)[C@]5(CC)[C@@H]6C[C@@H]6CN6CC[C@]43[C@@H]65)C2)C1`, the growth with NCI-H23 lung was 25.7%; in the experiment on NCI-H226 lung, 50.2%; in the experiment on NCI-H322M lung, 44.7%; in the experiment with HOP-62 NSCLC it was 38.8%; in the experiment with NCI-H460 lung, 6.73% (active); in the experiment on HOP-92 NSCLC, -12% (active). Moreover, the growth in the experiment on NCI-H522 lung is -20.3% (active); with A549/ATCC NSCLC it was 22.2%; with 786-0 renal, 21.4%; with COLO 205 colon, -49.5% (active).
`COc1ccc2c(c1)NC(=O)CN2c1nc(NC2CC2)nc2ccccc12`: the growth in the experiment with NCI-H23 lung is 12.4%; with NCI-H226 lung, 65.7%; with NCI-H322M lung, 40.7%; in the experiment with HOP-62 NSCLC it was 31.7%; in the experiment on NCI-H460 lung, 2.27% (active); in the experiment on HOP-92 NSCLC it was 3.22% (active). Besides, the growth in the experiment with NCI-H522 lung is -11.9% (active); with A549/ATCC NSCLC, 20.8%; with 786-0 renal, 19.6%; with COLO 205 colon it was -18.9% (active).
